The supplement of paper PMC6555819

What was measured:
Assay in all cases: PBM binding z-score (relative to random genomic background probes); higher = stronger binding; sequences stand for … in GC…GCGATTGACAGCGTAGAATGAAGG
[1] = system: RARb homodimer (NR concentration 270 nM)
Method in brief: (§1)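 For binding z-scores, the reference was random background probes on custom Agilent 4×180K protein-binding microarrays. These arrays were incubated 1 h with ligand-free nuclear receptor dimers in PBS pH 7.4, 2% milk, 0.02% Triton X-100, 1 mM DTT, 0.2 mg/mL BSA and 0.4 mg/ml salmon testes DNA. Fluorescence was scanned after antibody detection of each partner (one per run) and regression-normalized.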

[2] = system: RARg:RXRa (NR concentration 270 nM, RXRa partner concentration 90 nM)
Method in brief: as §1

[3] = system: RARg homodimer (NR concentration 270 nM)
Method in brief: as §1

[4] = system: RXRa DBDmut IVT, anti-RXR (DBD mutation: RXRa K156A/R161A, NR concentration 90 nM)
Method in brief: as §1

[5] = system: RXRa homodimer (NR concentration 180 nM)
Method in brief: as §1

[6] = system: THRa:RXRa (NR concentration 90 nM, RXRa partner concentration 90 nM)
Method in brief: as §1

[7] = system: THRa homodimer (NR concentration 90 nM)
Method in brief: as §1

[8] = system: VDR:RXRa (NR concentration 270 nM, RXRa partner concentration 90 nM)
Method in brief: as §1

[9] = system: VDR homodimer (NR concentration 270 nM)
Method in brief: as §1

Sequence | PBM binding z-score [1] | PBM binding z-score [2] | PBM binding z-score [3] | PBM binding z-score [4] | PBM binding z-score [5] | PBM binding z-score [6] | PBM binding z-score [7] | PBM binding z-score [8] | PBM binding z-score [9]
ATATCTAGGTAAAAGTTCAGTGAATCCCGAGGAT | 2.58 | 2.11 | 2.05 | 0.832 | 1.62 | 1.38 | 0.52 | 1.59 | 2.01
TCTAGTTGGTCAAAGGTCAAACACTCGAAATGCG | 5.02 | 7.43 | 6.41 | 2.11 | 8.23 | 4.04 | 1.45 | 5.41 | 3.12
CCGAGTAGGTTGCGAGGGGGCATTCAGTGCGAAT | 1.77 | 1.99 | 1.28 | 1.58 | 1.27 | 3.09 | 0.684 | 4.26 | 3.23
ATCGAAAGGTGGACGAGGTGAGTATACACCGTTT | 0.375 | 0.545 | 0.833 | -0.461 | 0.799 | 1.77 | 0.434 | 0.85 | -0.347
AATACAGGGTGATCGTAGGCCAGAGTACGCACAG | 0.66 | 0.545 | 0.556 | -0.0921 | 0.57 | 1.73 | 0.135 | 0.0765 | 0.376
CTACGTAGGTTAAGGGGGTCATTCAGTTTGAAAG | 3.61 | 5.6 | 4.1 | 1.87 | 6.27 | 3.9 | 1.23 | 7.58 | 6.07
CTATGTAGGTGAAGGGGGTCATTCAGTTTGAAAG | 3.79 | 4.75 | 3.55 | 2.11 | 5.63 | 3.88 | 1.67 | 7.13 | 5.55
CCTCCAAGGTCATAGGAGGTCAGTGAAGACAGAT | 5.33 | 6.72 | 7.01 | 3.01 | 6.79 | 5.36 | 3.1 | 6.6 | 4.12
CCGAGTAGGTTACGCGGGGGCATTCAGTGCGAAT | 2.09 | 3.1 | 2.15 | 1.8 | 2.23 | 4.51 | 0.878 | 5.48 | 3.76
TCGAGTAGGTTACGGGCGCATTCAGGGATGAAGA | 0.216 | 0.276 | 0.202 | -0.064 | 0.599 | 0.304 | -0.327 | -0.354 | -0.375
CTATGTAGGTTAAGGGGGTTATTCAGTTTGAAAG | 2.15 | 2.55 | 1.56 | 1.43 | 2.57 | 2.53 | 1.4 | 5.71 | 3.24
CCTTACAGGTCAAGGTTATAGCACGGGTGGTACG | 3.78 | 5.27 | 5.53 | 1.83 | 4.72 | 3.18 | 1.33 | 3.41 | 1.73
CTATATAGGTTAAGGGGGTCATTCAGTTTGAAAG | 3.8 | 5.72 | 4.34 | 2.61 | 6.69 | 4.18 | 1.99 | 7.71 | 6.17
TCGAGTAGGTTACGGGGACATTCAGGGATGAAGA | 1.42 | 1.26 | 1.01 | 0.561 | 1.09 | 2.77 | 1.57 | 1.27 | 1.1
ACTCGGGGGACAAAGGTCAGAGCTACGCCAGTGA | 4.56 | 7.2 | 6.12 | 2.06 | 6.34 | 3.82 | 1.07 | 4.66 | 1.81
TCGAGTAGGTTACGGGGGCTTTCAGGGATGAAGA | 1.29 | 1.96 | 1.19 | 1.17 | 1.69 | 2.43 | 0.921 | 2.02 | 0.544
CCGAGTAGGTTACGAGGGGGCATTCAGTGCGAAT | 2.12 | 3.18 | 2.54 | 1.15 | 2.18 | 3.83 | 0.272 | 5.35 | 3.79
AATACAGGGTCACTAGGCCAGAGTGGGTACGAAT | 3.17 | 5.09 | 4.79 | 2.59 | 5.4 | 3.29 | 1.4 | 3.97 | 3.06
CCGAGTAGGTTACGAGCGGGCATTCAGTGCGAAT | 0.628 | 0.683 | 0.688 | 0.309 | 0.313 | 1.23 | -0.803 | 0.355 | -0.206
CCTAGTTGGTCAGGAGGTCACATACCGGATATGA | 4.17 | 4.57 | 3.85 | 0.947 | 3.92 | 3.32 | 2.13 | 3.57 | 2.4
CGTCAACGTTCAACTAAGGTAACGTAAAGCACGC | 0.8 | 0.496 | 0.603 | 0.449 | 0.587 | 3.84 | 1.68 | 0.25 | 0.137
TCGAGTACGTTACGGGGGCATTCAGGGATGAAGA | 1.42 | 1.46 | 0.926 | 3.21 | 1.25 | 3.59 | 0.925 | 3.76 | 4.32
CAGCCTAGGTGAGGGCCAGTATAGGAGGAACGTT | 0.105 | -0.107 | 0.177 | -0.941 | -0.128 | 0.00456 | -0.223 | -0.634 | -0.734
CCTTACGGGCCACGAGGTTATAGCACGACGAGCG | 1.17 | 1.33 | 1.07 | -0.516 | 1.28 | 1.25 | 0.458 | 0.504 | 0.543
CCTACTGGGCCAAAACGGTCATTGATGCCGATAA | 1.39 | 0.276 | 0.635 | -0.682 | -0.274 | -0.206 | -0.538 | -0.116 | -0.184
CTATGTAGGTTTAGGGGGTCATTCAGTTTGAAAG | 3.42 | 4.23 | 3.14 | 2.35 | 4.8 | 3.52 | 1.9 | 6.29 | 5.35

Sequence | PBM binding z-score [1] | PBM binding z-score [2] | PBM binding z-score [3] | PBM binding z-score [4] | PBM binding z-score [5] | PBM binding z-score [6] | PBM binding z-score [7] | PBM binding z-score [8] | PBM binding z-score [9]
CAAACTAGGTCACGAAAGGTCAACGTCGAATGAC | 6.16 | 8.06 | 8.96 | 2.47 | 8.35 | 5.36 | 2.98 | 6.9 | 3.47
CCTACTGGGCCAAAGGTCATAGATTCCAATGCTC | 4.32 | 5.69 | 4.78 | 1.1 | 6.28 | 3.22 | 0.866 | 4.17 | 2.27
GATACAGAGTCAGCTAGAGGCCAGAGTATGGAAA | -0.00482 | 0.958 | 0.249 | -0.732 | -0.0704 | -0.305 | -1.05 | -0.601 | -0.0123
ACTCGGAGGATAAAGGTCAGAGCTACGCCAGTGA | 3.89 | 4.72 | 4.44 | 0.655 | 4.43 | 2.69 | 0.203 | 2.36 | 0.801
TCGACTAGGTTACGGGGGCATTCAGGGATGAAGA | 2.54 | 3.66 | 3.14 | 2.55 | 2.88 | 4.1 | 1.91 | 4.04 | 3.72
CCGAGTAGGTTACAAGGGGGCATTCAGTGCGAAT | 2.41 | 2.84 | 2.42 | 1.47 | 2.1 | 3.61 | 0.507 | 5.11 | 3.51
TCTCGGAGGACACGAAAAGTCAGAGCTCGACATC | 0.803 | 0.704 | 1.37 | 1.08 | 0.187 | 1.27 | 0.205 | -0.0283 | -0.252
TCTTGTAGATCAAAGGTCAAGAAAGCCGAAGCCT | 4.47 | 5.63 | 5.37 | 0.913 | 7.17 | 3.42 | 0.378 | 4.14 | 0.514
AGTCGGAGGACAAAGGTCAGAGCTACGCCAGTGA | 4.3 | 6.16 | 5.52 | 0.767 | 5.6 | 3.63 | 0.663 | 3.28 | 1.37
CGAACTAGGGCACCAGGACAGTGAAGAGGTTGGA | 0.758 | 0.748 | 1.34 | 0.0116 | 0.278 | 1.05 | 0.327 | -0.582 | -0.274
GCTGCTCGGTCAACTGATGGTCAGCTAAAGCTCG | 2.15 | 2.42 | 3.21 | -0.121 | -0.0356 | 0.0227 | -0.551 | -0.285 | -0.439
CGTCAAAGTTCAAGGTAAAGTAACAGAAAGCAGC | 3.36 | 5.19 | 6.06 | 4.04 | 4.17 | 2.5 | 0.503 | 3.4 | 2.89
GGAACGAGCGCAAAGTTGATAGCATCTGTCGACG | -0.951 | -0.446 | -0.392 | -0.219 | -0.2 | -0.823 | -1.24 | -0.765 | -0.905
CGAACTAGGTCACGAGGACAGTGAAGAGGTTGGA | 3.75 | 4.91 | 5.66 | 1.48 | 3.85 | 3.84 | 2.61 | 2.75 | 0.957
AGTCAAAGTTCAGTAGGTAACGTAAGATTCAGCT | 3.15 | 3.74 | 4.28 | 3.23 | 2.08 | 0.91 | -0.604 | 2.4 | 2.23
ATCTCTAGGTAAAGTTCATTGAAAGATCGATAGA | 1.97 | 2.99 | 3.16 | 2.96 | 2.49 | 1.84 | 0.478 | 3.08 | 4.56
ATCGAAAGGTCGTGAGGTGAGTACACAGAAAGGC | 3.12 | 4.77 | 4.06 | 1.6 | 5.77 | 3.39 | 1.68 | 4.14 | 1.92
TCATATAGGTAATCAGGTGAAAGTCCGTAAGTTA | 0.773 | 0.361 | 0.3 | 1.52 | 0.885 | 1.82 | 1.51 | 1.19 | 0.521
AGTCAAAGTTCAGGACGAGGTAAAGTAAAGCACG | 3.05 | 4.76 | 4.51 | 3.04 | 3.22 | 3.78 | 1.51 | 3.01 | 2.35
TAGCCTAGGTCATGCGGGTCAGTATAGTGTCGGC | 4.27 | 4.91 | 4.9 | 1.07 | 4.2 | 3.75 | 1.35 | 5.81 | 2.26
TAGCCTAGGTCAGATCGGGGCAGTATACGCTATA | 2.27 | 2.87 | 3.83 | -0.173 | 1.6 | 4.07 | 0.0921 | 1.56 | 0.0728
TCGAGTAGGTTAAGGGGGCATTCAGGGATGAAGA | 2.37 | 3.17 | 2.01 | 1.92 | 2.62 | 3.58 | 1.48 | 3.35 | 3.24
TAGAGTAGGTTACGGGGGCATTCAGGGATGAAGA | 2.5 | 3.43 | 2.77 | 2.08 | 3.21 | 3.99 | 1.75 | 4.09 | 3.81
ATATGTAGGTTAGCTGGCGTCATTCAGACTAGGC | -0.15 | 0.427 | 0.556 | -0.166 | 0.485 | -0.223 | -0.829 | -0.12 | -0.39
CCTCGGAGGACACCAGGAGGTCAGAGCTGCCAGA | 3.49 | 3.94 | 3.53 | -0.302 | 2.11 | 2.93 | 1.37 | 1.99 | 1.13
CCTACTGGGGCAAAGGTCATTGATTCCAATGCTC | 4.6 | 6.11 | 4.61 | 0.782 | 6.93 | 3.66 | 0.71 | 4.96 | 1.92
